Hit rate of the full screen: of about 39,000 compounds, about 500 (1.3%) were called active. The sample holds actives, similar compounds and a random draw of the others, so the mix is not that of the screen.
Tested on: S. aureus RN4220
Test: growth inhibition call (relative growth <= 0.2)
Conditions: 50 µM

SMILES | growth inhibition call
COc1cccc(S(=O)(=O)N(C)C[C@H]2OCc3cnnn3CCCC(=O)N([C@@H](C)CO)C[C@@H]2C)c1 | inactive
Cc1ccc(S(=O)(=O)Nc2ccc3c(c2)C(=O)N([C@@H](C)CO)C[C@@H](C)[C@H](CN(C)S(=O)(=O)c2ccc(C)cc2)OCCCC[C@H](C)O3)cc1 | inactive
CCCCCCCCCC(=O)N[C@H]1[C@H](Oc2c3cc4cc2Oc2ccc(cc2Cl)[C@@H](O[C@@H]2O[C@H](CO)[C@@H](O)[C@H](O)[C@H]2NC(C)=O)[C@@H]2NC(=O)[C@H](NC(=O)[C@@H]4NC(=O)[C@H]4NC(=O)[C@@H](Cc5ccc(c(Cl)c5)O3)NC(=O)[C@@H](N)c3ccc(O)c(c3)Oc3cc(O)cc4c3)c3ccc(O)c(c3)-c3c(O[C@H]4O[C@H](CO)[C@@H](O)[C@H](O)[C@@H]4O)cc(O)cc3[C@H](C(=O)O)NC2=O)O[C@H](CO)[C@@H](O)[C@@H]1O | active
CCCCCCC#C[Si](O[C@H](c1ccccc1)c1cn(Cc2cccc(Cl)c2)nn1)(C(C)C)C(C)C | inactive
COc1ccc([C@@H](NC(=O)C2CCN(CCOc3ccc(Cl)cc3Cl)CC2)c2ccccn2)cc1 | inactive
COc1ccc([C@@H](NC(=O)C2CCN(CCOc3ccc(Cl)cc3Cl)CC2)c2ccco2)cc1 | inactive
C[C@@H](N)c1ccc(F)cc1F | inactive
CCCCCCCc1c(C)c(O)cc2c1[nH]c1ccccc12 | inactive
COCC(=O)Nc1ccc2c(c1)C(=O)N(C)C[C@@H](OC)[C@H](C)CN(Cc1ccccc1OC)[C@@H](C)CO2 | inactive
CC[C@H](C)[C@H](N)C1=N[C@H](C(=O)N[C@@H](CC(C)C)C(=O)N[C@@H]2CCC(=O)[O][Zn][O]C(=O)C[C@H]3NC(=O)[C@H](Cc4c[nH]cn4)NC(=O)[C@@H](Cc4ccccc4)NC(=O)[C@H]([C@@H](C)CC)NC(=O)[C@@H](CCCN)NC(=O)[C@H](CCCCNC(=O)[C@H](CC(N)=O)NC3=O)NC(=O)[C@H]([C@@H](C)CC)NC2=O)CS1 | active
O=C(NCCN1CCOCC1)[C@@]1(Cc2ccccc2)N=C(c2ccc(OCCCO)cc2)O[C@H]1c1ccccc1 | inactive
C[C@@H]1CN([C@@H](C)CO)C(=O)c2cccc(NC(=O)C3CCOCC3)c2O[C@@H]1CN(C)Cc1ccncc1 | inactive
Cc1ccc(S(=O)(=O)N(C)C[C@H]2Oc3c(NS(=O)(=O)c4cn(C)cn4)cccc3C(=O)N([C@@H](C)CO)C[C@H]2C)cc1 | inactive
O=C(O)[C@@H]1C(=CCO)O[C@H]2CC(=O)N12 | inactive
O=C(N[C@H](c1ccc(Cl)cc1)c1cnccn1)C1CCN(Cc2ccc(Oc3ccccc3)cc2)CC1 | active
C[C@H]1CN([C@@H](C)CO)C(=O)c2cc(NC(=O)Nc3ccc(C(F)(F)F)cc3)ccc2O[C@@H]1CN(C)CC1CCCCC1 | inactive
O=C(C[C@@H]1CC[C@@H]2[C@H](COC[C@@H](O)CN2S(=O)(=O)c2ccc(Cl)cc2)O1)NCC1CCCCC1 | inactive
COc1ccc(NC(=O)Nc2cccc3c2O[C@@H](CN(C)S(C)(=O)=O)[C@H](C)CN([C@@H](C)CO)C3=O)cc1 | inactive
CO[C@@H]1CN(C)C(=O)c2cc(NC(=O)Nc3ccc(Cl)cc3)ccc2OC[C@@H](C)N(C(=O)Nc2c(C)noc2C)C[C@@H]1C | inactive
C[C@H](CO)N1C[C@H](C)[C@H](CN(C)C(=O)Nc2ccc(C(F)(F)F)cc2)Oc2c(NC(=O)Nc3ccc(F)cc3)cccc2C1=O | inactive
O=C(C[C@H]1CC=CCCC(=O)OCCNC1=O)NCCO | inactive
C[C@@H]1CCCCO[C@H](CN(C)C(=O)Nc2ccc3c(c2)OCO3)[C@H](C)CN([C@H](C)CO)C(=O)c2cc(NS(=O)(=O)c3ccc(F)cc3)ccc2O1 | inactive
NNC(=O)c1cc(=S)nc[nH]1 | inactive
CCOC(=O)c1c(C)cc(O)c(C=O)c1O | active
CS(=O)(=O)N1C[C@@H]2OCC[C@@H]2[C@H](C(=O)NCc2cccnc2)C1 | inactive

SMILES | growth inhibition call
C[C@@H]1CN([C@H](C)CO)C(=O)Cc2cc(NC(=O)Cc3cn(C)c4ccccc34)ccc2O[C@H]1CN(C)C | inactive
C[C@H](CO)N1C[C@H](C)[C@@H](CN(C)Cc2ccc3c(c2)OCO3)Oc2ccc(NC(=O)Nc3ccc(C(F)(F)F)cc3)cc2C1=O | inactive
CS(=O)(=O)CCOC(=O)C1=CC(CCCO)=C[C@@H](c2ccc(CN3CCCC3)cc2)N(Cc2sc3ccccc3c2Cl)C=C1C(=O)OCCS(C)(=O)=O | active
COc1ccc(NC(=O)N(C)C[C@H]2OCCCC[C@H](C)Oc3ccc(NC(=O)NC4CCCCC4)cc3C(=O)N([C@@H](C)CO)C[C@H]2C)cc1 | inactive
O=C(CN1CCOCC1)NCC[C@H]1CC[C@@H](NC(=O)c2ccccc2F)[C@H](CO)O1 | inactive
CCn1cc(C(=O)O)c(=O)c2cc(F)c(N3CCNC(C)C3)c(F)c21.Cl (centres undefined) | active
CC(N)O.Cc1cc(CC(C)CC(C)(C)C)n(O)c(=O)c1 (centres undefined) | active
CN(C)C(=O)CN1CCn2cc(Cn3cncn3)nc2C1 | inactive
O=C(Nc1cc(Cl)ccc1Cl)c1cc(Br)ccc1NS(=O)(=O)c1ccc(Cl)c([N+](=O)[O-])c1 | active
CN1C(=O)[C@H]2[C@H](C1=O)[C@H]1C=C(c3ccc(CO)cc3)[C@@H]2[C@H](c2cccs2)N1Cc1cccc(OC(F)(F)F)c1 | active
COc1ccc(C#Cc2ccc3c(c2)[C@]2(C(=O)N3)[C@H](C(=O)O)[C@H]3C(=O)O[C@H](c4ccccc4)[C@H](c4ccccc4)N3[C@@H]2c2ccc(O)cc2)cc1 | inactive
C#CCN([C@H](/C=C/C1CC1)[C@@H](O)Cc1ccccc1)[C@@H](Cc1ccc(-n2cc(C(=O)NO)nn2)cc1)C(=O)OC | inactive
Cc1noc(C)c1NC(=O)Nc1ccc2c(c1)C(=O)N([C@H](C)CO)C[C@@H](C)[C@@H](CN(C)C(=O)Nc1c(C)noc1C)OCCCC[C@@H](C)O2 | inactive
CCCC[P+](CCCC)(CCCC)Cc1ccc(NC(=O)[C@H](Cc2ccc3ccccc3c2)N/C(=N/C2CCCCC2)NC2CCCCC2)cc1 | active
Cc1noc(C)c1NC(=O)N(C)C[C@H]1OCCCC[C@@H](C)Oc2ccc(NS(=O)(=O)c3ccc(Cl)cc3)cc2C(=O)N([C@@H](C)CO)C[C@@H]1C | inactive
O=C(N[C@@H](c1ccccc1)c1ccc2ccccc2n1)C1CCN(CCOc2ccc(Cl)cc2Cl)CC1 | inactive
Cc1cccnc1[C@@H](NC(=O)C1CCN(Cc2ccc(Cl)c(Cl)c2)CC1)c1ccc(Cl)cc1 | inactive
COc1ccc(S(=O)(=O)N(C)C[C@@H]2OCc3cn(nn3)CCCC(=O)N([C@H](C)CO)C[C@H]2C)cc1 | inactive
CO[C@@]1(NC(=O)[C@@H](C(=O)O)c2ccc(O)cc2)C(=O)N2C(C(=O)O)=C(CSc3nnnn3C)CO[C@@H]21 | inactive
C[C@H](CO)N1C[C@H](C)[C@@H](CN(C)CC2CC2)Oc2ccc(NS(=O)(=O)c3cccs3)cc2C1=O | inactive
COc1ccc(NC(=O)Nc2cccc3c2O[C@H](CN(C)C(=O)Nc2ccc(C(F)(F)F)cc2)[C@@H](C)CN([C@@H](C)CO)C3=O)cc1 | inactive
CCCNC(=O)c1cc2c(c(-c3cccc(-c4ccc(F)cc4)c3)n1)[C@H](CCO)N([S@@](=O)C(C)(C)C)C2 | inactive
C[C@@H]1CCCCO[C@H](CN(C)Cc2ccccc2)[C@@H](C)CN([C@@H](C)CO)C(=O)c2cc(NS(=O)(=O)c3ccc(F)cc3)ccc2O1 | inactive
CO[C@@H]1[C@@H](O[C@@H]2O[C@H](C)[C@@H](O[C@H]3C[C@@](C)(O)[C@@H](O)[C@H](C)O3)[C@H](N(C)C)[C@H]2O)[C@@H](CC=O)C[C@@H](C)[C@@H](O[C@H]2CC[C@H](N(C)C)[C@@H](C)O2)/C=C/C=C/CC(C)OC(=O)C[C@H]1OC(C)=O (some centres undefined) | inactive
C[C@H]1CN([C@@H](C)CO)C(=O)c2cccc(NC(=O)Nc3ccc(C(F)(F)F)cc3)c2O[C@H]1CN(C)C(=O)Nc1ccccc1 | active

SMILES | growth inhibition call
Cc1cccnc1[C@@H](NC(=O)C1CCN(Cc2ccc(Oc3ccccc3)cc2)CC1)c1ccc(F)cc1 | inactive
CC(C)(C)OC(=O)C[C@@H]1CC=CC[C@@H](CC(=O)NCCO)C(=O)N[C@@H](Cc2ccccc2)COC1=O | inactive
O=C(O)[C@H]1/C(=C/CO)O[C@@H]2CC(=O)N21 | inactive
CCCCc1oc2ccccc2c1C(=O)c1cc(I)c(OCCN(CC)CC)c(I)c1.Cl | inactive
COc1ccc(NC(=O)N(C)C[C@@H]2Oc3ccc(NC(=O)C4CC4)cc3CC(=O)N([C@@H](C)CO)C[C@@H]2C)cc1 | inactive
CO[C@H](CN(C)C(=O)Nc1ccc(C(F)(F)F)cc1)[C@H](C)CN(Cc1ccccc1Cl)[C@H](C)CO | inactive
O=C1O[C@@H](c2ccccc2)[C@@H](c2ccccc2)N2[C@@H](c3ccc(O)cc3)[C@]3(C(=O)Nc4ccc(C#CC5=CCCCC5)cc43)[C@@H](C(=O)N3CCCCCCC3)[C@H]12 | inactive
C[C@H]1CCCCO[C@@H](CN(C)Cc2ccc3c(c2)OCO3)[C@@H](C)CN([C@@H](C)CO)C(=O)c2cc(NC(=O)CCC(F)(F)F)ccc2O1 | inactive
C[C@@H]1CN([C@H](C)CO)C(=O)Cc2cc(NS(=O)(=O)c3cn(C)cn3)ccc2O[C@H]1CN(C)CC1CCCCC1 | inactive
C[C@@H]1CN([C@@H](C)CO)C(=O)c2cc(C#Cc3ccncc3)cnc2O[C@H]1CN(C)S(=O)(=O)c1ccccc1F | inactive
CN(C)[C@@H]1C(=O)[C@@H](C(N)=O)C(=O)[C@@]2(O)C(=O)[C@@H]3C(=O)c4c(O)c(NC(=O)CN5CCCC5)cc(F)c4C[C@H]3C[C@@H]12 | active
COc1ccc(/C=C/CN2CCC(C(=O)N[C@@H](c3ccc(F)cc3)c3ccc4ccccc4n3)CC2)cc1 | inactive
Clc1ccc(C(c2ccc(Cl)cc2)[n+]2ccn(C[C@@H](OCc3ccc(Cl)cc3Cl)c3ccc(Cl)cc3Cl)c2)cc1 | inactive
CCN(CC)CCOc1ccc(C(=C(Cl)c2ccccc2)c2ccccc2)cc1.O=C(O)CC(O)(CC(=O)O)C(=O)O | inactive
CCCCN(CCCC)CCCOC(=O)c1ccc(N)cc1.O=S(=O)(O)O | inactive
C[C@H]1CN([C@@H](C)CO)C(=O)c2cccc(NS(=O)(=O)c3cn(C)cn3)c2O[C@H]1CN(C)S(=O)(=O)c1ccccc1 | inactive
C[C@H](CO)N1C[C@H](C)[C@H](CN(C)S(=O)(=O)c2ccc(Cl)cc2)Oc2ccc(N(C)C)cc2CC1=O | inactive
C[C@@H]1CN([C@H](C)CO)C(=O)c2cc(NC(=O)NC3CCCCC3)ccc2O[C@@H](C)CCCCO[C@@H]1CN(C)S(=O)(=O)c1cccs1 | inactive
CN1CCN(c2c(F)cc3c(=O)c(C(=O)O)cn(CCF)c3c2F)CC1 | active
C#CCn1c(=O)c2c(OC)ccnc2n(C)c1=O | inactive
CNS(=O)(=O)c1ccc(Cl)c(C(N)=O)c1 | inactive
COc1ccc(NC(=O)N(C)C[C@@H]2OCCCC[C@H](C)Oc3ccc(NC(=O)Nc4ccc5c(c4)OCO5)cc3C(=O)N([C@@H](C)CO)C[C@@H]2C)cc1 | inactive
CN(C)c1ccc(O)c2c1C[C@H]1C[C@H]3[C@H](N(C)C)C(=O)C(C(N)=O)=C(O)[C@@]3(O)C(=O)[C@H]1C2=O | inactive

Source: the antibiotic and cytotoxicity screens of Wong et al. (2023)
